Assay results reported in the supplement of paper PMC12632987.

T1: USP38, Q8NB14
T1 chain: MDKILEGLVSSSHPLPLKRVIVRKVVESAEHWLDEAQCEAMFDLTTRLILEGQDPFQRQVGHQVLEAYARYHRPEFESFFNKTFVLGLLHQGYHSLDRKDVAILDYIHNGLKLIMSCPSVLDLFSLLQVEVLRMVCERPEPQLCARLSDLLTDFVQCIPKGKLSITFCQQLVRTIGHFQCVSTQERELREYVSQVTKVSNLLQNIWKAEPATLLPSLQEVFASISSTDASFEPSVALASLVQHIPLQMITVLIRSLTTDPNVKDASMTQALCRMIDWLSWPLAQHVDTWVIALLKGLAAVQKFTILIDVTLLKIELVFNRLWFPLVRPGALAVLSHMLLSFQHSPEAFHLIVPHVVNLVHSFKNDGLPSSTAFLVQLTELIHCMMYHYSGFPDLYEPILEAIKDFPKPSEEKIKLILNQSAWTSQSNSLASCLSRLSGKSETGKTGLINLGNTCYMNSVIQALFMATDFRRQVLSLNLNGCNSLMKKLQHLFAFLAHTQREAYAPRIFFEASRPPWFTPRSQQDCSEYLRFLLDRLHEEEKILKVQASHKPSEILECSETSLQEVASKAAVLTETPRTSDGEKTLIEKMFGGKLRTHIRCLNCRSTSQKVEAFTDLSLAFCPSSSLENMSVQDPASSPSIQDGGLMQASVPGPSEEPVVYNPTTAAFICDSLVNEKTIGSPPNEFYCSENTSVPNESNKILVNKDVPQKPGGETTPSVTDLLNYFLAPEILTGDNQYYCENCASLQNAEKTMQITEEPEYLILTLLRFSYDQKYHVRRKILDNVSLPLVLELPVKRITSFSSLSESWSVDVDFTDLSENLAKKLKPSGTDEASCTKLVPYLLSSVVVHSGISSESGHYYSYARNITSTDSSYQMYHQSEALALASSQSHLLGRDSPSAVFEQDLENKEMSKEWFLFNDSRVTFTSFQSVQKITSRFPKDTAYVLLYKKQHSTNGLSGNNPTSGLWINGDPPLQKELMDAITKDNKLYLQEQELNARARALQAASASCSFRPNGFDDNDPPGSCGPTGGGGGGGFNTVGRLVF


Target: T1, USP38, Q8NB14
Experiment: median log2 fold change of GCK-ALFA target abundance (FLAG IP / Myc IP barcode read proportion) (log2 ratio); each designed protein is fused to an ALFA-tag nanobody in HEK293 cells to bring the named protein to FLAG-tagged glucokinase (GCK); Myc marks an untargeted standard; higher = target protein stabilised (more abundant)
Conditions: target protein: 3xFLAG-MCP-GCK-ALFA reporter; HEK293 landing pad (RPLP)
Outline: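 Binders fused to an ALFA nanobody were recombined as a library into HEK293 landing-pad cells, which were induced with 2 μg mL^−1 doxycycline and then transfected to express a FLAG-tagged target and a Myc-tagged standard. After 48 h, circular RNA barcodes recovered by anti-FLAG and anti-Myc immunoprecipitation of lysates were reverse transcribed, amplified and sequenced. Each binder's target abundance is the median log2 ratio of FLAG to Myc barcode read proportions, from barcodes present at ≥10^−7 in both replicates, binders carrying ≥3 barcodes per replicate, a 10^−6 pseudocount and pooled replicates.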

Row | Binder | median log2 fold change
1 | usp_38_diff_out_9_172_624 (protein) DLESKRFKIQWLLADAIDLLQKIAKKADEENKKKLIEAAMLLLKASQLVVEGGDKEEILKLLEEAKKLVKELAKKDPKNKKELEEAIKLIEEAIKLVKEL | -0.076
2 | usp_38_diff_out_9_42_625 (protein) MKELEEKREETLKLIAEAGRYVDEVIERLAKLDPELARELRREAAEAHDKIVELTQEANKYYLAGEETKEEFLAKLDEIKKIVDELRKRAEELLAAAEAA | 0.146
3 | usp_38_diff_out_9_42_629 (protein) RKELEERLLELIRETGEVLREAEEVLRELREVDPEAARRFRREVAELLDKIDDKLLKAQRLLLQDESKYPEAQAALDEAERLVEELRRLAEEWRRRLKER | -0.63
